Compound activity as filed in PubChem BioAssay.
Hits are enriched below; roughly 9% of the tested compounds scored in any of these assays.
HPGD block: blocks human HPGD enzyme activity. P15428. purified HPGD, NADH fluorescence kinetic, PGE2 substrate. Potency, µM, hits mostly inhibitors. 150,000 tested, 4.3% active; active = well fitted inhibition curve with a large enough effect, not every such curve was filed as active; inconclusive = small, poorly fitted or top-dose-only effect, or another doubt; inactive = no such curve, though single readings can be large or run the other way
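20 nM HPGD preincubated 15 min at room temperature with compound in 50 mM Tris-HCl pH 8, 0.01% Tween 20. Started with 1 mM NAD+ and 30 uM prostaglandin E2; NADH fluorescence (360/450 nm) read 5 times over 30-s intervals, last minus first.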
HTT cytoprotect: cytoprotection in Huntington HTT-Q103 PC12 cell model | PC12 HTT-Q103 induced, cytoprotection, ATP luminescence, 40 h | Potency, µM (titrated, usually from 56.4 µM), usual class: activators | 230,000 tested, 0.14% active; note: nearly all actives have a fitted effect of over 45% in size
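PC12 cells with ecdysone-inducible HTT exon 1 Q103-GFP, induced with 100 nM tebufenozide and co-treated with library compounds in a dose series (1536-well, 1500 cells/well). Cytoprotection read as ATP content by ATPlite luminescence.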
ALDH1A1 inh: inhibitors of human aldehyde dehydrogenase 1A1. Purified ALDH1A1, NADH fluorescence, propionaldehyde substrate. 220,000 tested, 7.3% active. Potency, µM (series often up to 75.3 µM), hits mostly inhibitors; active = well fitted inhibition curve with a large enough effect, not every such curve was filed as active; inconclusive = small, poorly fitted or top-dose-only effect, or another doubt; inactive = no such curve, though single readings can be large or run the other way
Target sequence (P00352 whole entry, looked up): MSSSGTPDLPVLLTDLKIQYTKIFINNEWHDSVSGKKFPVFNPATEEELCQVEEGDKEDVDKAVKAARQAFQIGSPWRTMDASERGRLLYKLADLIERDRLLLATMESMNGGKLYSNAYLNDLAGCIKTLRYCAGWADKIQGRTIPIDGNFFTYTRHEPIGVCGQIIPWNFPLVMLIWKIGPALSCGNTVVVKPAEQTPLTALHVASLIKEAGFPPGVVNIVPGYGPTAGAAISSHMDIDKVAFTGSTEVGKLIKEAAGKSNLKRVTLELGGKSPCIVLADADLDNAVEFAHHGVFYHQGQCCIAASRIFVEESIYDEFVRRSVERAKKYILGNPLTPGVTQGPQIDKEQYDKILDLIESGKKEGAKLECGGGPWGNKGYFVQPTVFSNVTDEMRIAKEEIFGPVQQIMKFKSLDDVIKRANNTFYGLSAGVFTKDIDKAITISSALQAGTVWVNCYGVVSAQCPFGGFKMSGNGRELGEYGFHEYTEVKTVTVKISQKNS
Lamin A splicing: LMNA splicing modulation; Potency, µM (titrated, usually from 46.1 µM), hits mostly inhibitors; 200,000 tested, 0.01% active; AID 1487; HeLa LMNA splicing GFP/RFP minigene ratio, 48 h; active = well fitted inhibition curve with a large enough effect in the signal ratio, with a control signal flat, not every such curve was filed as active; inconclusive = small, poorly fitted or top-dose-only effect, or effect the other way, or a change in a side signal; the % refers to the signal ratio
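S3 HeLa cells stably expressing lamin A-EGFP splicing minigene plus DsRed2, 600 cells/well, 48 h compound exposure at 37C. Laser-scanning cytometry; analysed as GFP (500-530 nm)/RFP (575-640 nm) total intensity ratio; 0.5% DMSO vehicle.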
KinaseGlo FLuc: Kinase-Glo luciferase inhibition (counter-screen); Q27757; Kinase-Glo luciferase, ATP luminescence, 8 min; Potency, µM (titrated, usually from 38.3 µM), actives largely listed as inhibitors; 200,000 tested, 0.28% active; note: nearly all actives have a fitted effect of over 60% in size
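Compound is pinned into ATP-containing buffer (10 uM ATP, imidazole pH 7.2, 7 mM MgCl2). Kinase-Glo luciferase reagent is then added. Light output is recorded following an 8-min room-temperature incubation.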
HTT aggregate: mutant huntingtin aggregation inhibition; PC12 HttQ103-GFP aggregates, Acumen cytometry, 40 h; Potency, µM (top dose mostly 46.1 µM), hits mostly inhibitors; 220,000 tested, 1.1% active; AID 1688; note: nearly all actives have a fitted effect of over 60% in size
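PC12/HTTQ103-GFP, ecdysone-inducible; teb 100 nM; cpd qHTS titration; GFP aggregates read on laser cytometer, Ex 488/Em 500-530 nm.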
Large screens that a line does not name were inactive. Unless noted, calls come from the whole dose curve; as a rule, active = well fitted curve in the direction sought with a large enough effect; inconclusive = small, poorly fitted or top-dose-only effect, or another doubt; inactive = no such curve, though single readings can be large; an effect the other way counts as inactive or inconclusive.

Cc1ccc(NC(=O)c2cc(C)n(-c3cccc(C)c3)c2C)cc1	HPGD block 25µM, ALDH1A1 inh inconclusive, Lamin A splicing inconclusive (no result: HTT cytoprotect)
CCOC(=O)CN1C(=O)C(=O)c2cccc(C)c21	ALDH1A1 inh 0.025µM, HTT aggregate inconclusive
O=C(O)c1ccc(COc2ccccc2Cl)cc1	HPGD block 13µM
N=c1ccn(Cc2ccc(Cl)cc2)cc1	ALDH1A1 inh 25µM, Lamin A splicing inconclusive, HTT aggregate 6.3µM
Cc1cccc(NC(=O)CN2CCN(CC(=O)Nc3cccc(C)c3)CC2)c1	ALDH1A1 inh 20µM
COC(=O)c1ccc2c(c1)NC(=O)CS2	ALDH1A1 inh inconclusive, Lamin A splicing inconclusive (no result: HPGD block)
CCCSc1nnc2n(N)c(=O)c3ccccc3n12	none
N#Cc1ccsc1NC(=O)CSc1ncn[nH]1	none
Cc1cc(NC(=O)CCCn2cc([N+](=O)[O-])cn2)n(Cc2ccc(F)cc2)n1	none (no result: HPGD block, Lamin A splicing)
CC(C)N(Cc1nc(-c2ccccc2)no1)C(=O)c1ccc(Cl)cc1	Lamin A splicing inconclusive, HTT aggregate inconclusive
COc1ccccc1N1CCN(C(=S)Nc2ccc(S(=O)(=O)N3CCOCC3)cc2)CC1	none (no result: HPGD block, Lamin A splicing, KinaseGlo FLuc)
Cc1ccc(NC(=S)Nn2cnnc2)cc1	ALDH1A1 inh 3.5µM (no result: HPGD block)
O=C(CN1CCCCC1)Nc1ccc(N2CCCCCC2)cc1	ALDH1A1 inh inconclusive, Lamin A splicing inconclusive (no result: HPGD block)
CCSc1nc2nc(C)cc(C)n2n1	none
NS(=O)(=O)c1ccc(NC(=O)CN2CCCC2)cc1	Lamin A splicing inconclusive (no result: HPGD block)
COc1ccc(S(=O)(=O)NC2CCCCC2)cc1-n1cnnn1	ALDH1A1 inh 1.58µM (no result: HPGD block)
Cc1ccc(C(=O)CC(=O)c2cccc(F)c2)c(O)c1	HPGD block 14µM, Lamin A splicing inconclusive, HTT aggregate 22µM
O=C(Oc1ccc(C(=S)N2CCOCC2)cc1)c1ccc(Br)cc1	none
CCCCc1ccc(N2C(=O)[C@@H]3C(CC(N)=O)NC4(C(=O)Nc5ccc(F)cc54)[C@@H]3C2=O)cc1 (some centres undefined)	ALDH1A1 inh 14µM
COc1ccc(S(=O)(=O)N(CCc2ccccc2)CC(=O)NCCCO)cc1	ALDH1A1 inh 8.91µM
c1ccc(SCc2nc(-c3ccccn3)no2)cc1	ALDH1A1 inh inconclusive
CCOc1ccc(C(NC(=O)/C=C/c2ccco2)c2ccc(OC)c(OC)c2)cc1 (centres undefined)	ALDH1A1 inh inconclusive
O=C(C[n+]1ccc(Cc2ccccc2)cc1)Nc1ccc([N+](=O)[O-])cc1Cl	ALDH1A1 inh 20µM, Lamin A splicing inconclusive, HTT aggregate inconclusive (no result: HPGD block, HTT cytoprotect)
COc1ccc([N+](=O)[O-])cc1NC(=O)C(C)c1ccccc1 (centres undefined)	none
COc1cc(N2CCCC2)ccc1C=O	ALDH1A1 inh 13µM (no result: HPGD block)
COCC(=O)N(Cc1cc2ccccc2[nH]c1=O)c1ccc(OC)cc1	ALDH1A1 inh 32µM
COc1ccc2c(c1OC)C(=O)N1N=C(c3ccc(-c4ccccc4)cc3)CC21 (centres undefined)	ALDH1A1 inh inconclusive (no result: HPGD block, Lamin A splicing)
COc1cc(C(=S)N2CCCC2)ccc1O	HPGD block 28.2µM, ALDH1A1 inh 14.1µM
Cc1ccn(CC(=O)N/N=C/c2cc([N+](=O)[O-])ccc2O)n1	Lamin A splicing inconclusive, HTT aggregate 6.3µM (no result: HTT cytoprotect)
C=CCc1ccc(OCCn2cccc2C=O)c(OC)c1	ALDH1A1 inh inconclusive
CCCCCCOc1ccc(N2C(=O)CC(S/C(N)=N/N=C(\C)c3cccs3)C2=O)cc1 (centres undefined)	HTT cytoprotect 0.79µM
CC1CCCCN1C(=O)c1ccc(COc2ccc([N+](=O)[O-])cc2)o1 (centres undefined)	HPGD block 22µM, ALDH1A1 inh 14µM, Lamin A splicing inconclusive (no result: HTT cytoprotect)
CCSc1nnc(N(CCC(=O)O)CCC(=O)O)s1	ALDH1A1 inh inconclusive
Fc1ccc(-c2noc3ncnc(NCCc4ccc(Cl)cc4)c23)cc1	none (no result: HPGD block, HTT cytoprotect, ALDH1A1 inh, KinaseGlo FLuc, HTT aggregate)
